Experimental data published in PubChem BioAssay AID1508622 (National Center for Advancing Translational Sciences (NCATS), 2021).
A number with no mark means an inactive call. Calls follow the shape of the dose curve; as a rule, active = well fitted activation curve with a large enough effect; inconclusive = small, poorly fitted or top-dose-only effect; inactive = no such curve, though single readings can be large or run the other way.

test: Confirmatory qHTS for Identification of Small Molecule Activators of Huntingtin-Antisense Promoter Activity; details: HEK293 HTT-AS promoter firefly luciferase reporter, 24 h; series mostly up to 57.5 µM; activity change, positive = activation: at the top concentration
How it was run: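 HEK293 luciferase reporter cells, 2,500/well, cultured 24 h, then exposed to compounds at up to 57.5 uM final for 24 h at 37C. Firefly luciferase luminescence read; normalized to vehicle (0%) and zero RLU (-100%).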

**Q.** Which “activity change, positive = activation” value does the source give for CN1CCCC(n2nc(Cc3ccc(Cl)cc3)c3ccccc3c2=O)CC1 (centres undefined) here?
**A.** Its value is -9.68%.

**Q.** With CC[C@@H]1C(=O)N(C)c2cnc(Nc3ccc(C(=O)NC4CCC(N5CCN(CC6CC6)CC5)CC4)cc3OC)nc2N1C(C)C (some centres undefined) as the compound, how does the “activity change, positive = activation” value read?
**A.** Its value is 1.78%.

**Q.** Which “activity change, positive = activation” value does the source give for Cc1oc(-c2ccc(C(=O)NCc3ccc(Cl)cc3)cc2)nc1CS(=O)(=O)c1ccccc1 here?
**A.** The value was -20%.

**Q.** With O=C(O)c1ccc2c(c1)N(Cc1ccc(F)cc1)C(=O)c1ccccc1S2=O (centres undefined) as the compound, how does the “activity change, positive = activation” value read?
**A.** The value was -12.5%.

**Q.** With COc1ccc(C2=CC(c3ccc(F)cc3)n3ncc(C(=O)Nc4ccc(C)cc4)c3N2)cc1 (centres undefined) as the compound, how does the “activity change, positive = activation” value read?
**A.** The value was -18.3%.

**Q.** With CCCc1cc(N2CCN(c3ccc(OC)cc3)CC2)n2cnnc2n1 as the compound, how does the “activity change, positive = activation” value read?
**A.** Its value is -93.9%.

**Q.** Which “activity change, positive = activation” value does the source give for CCOc1ccc(C(=O)NCC(c2ccc3c(c2)OCO3)N2CCN(c3ccccc3F)CC2)cc1 (centres undefined) here?
**A.** The value was -8.64%.

**Q.** Which “activity change, positive = activation” value does the source give for CCOc1ccc(NC(=O)c2ccc(F)c(S(=O)(=O)N(CC)Cc3ccccc3)c2)cc1 here?
**A.** The value was -86.7%.

**Q.** Which “activity change, positive = activation” value does the source give for CCN(CC)CCNC(=O)c1c(C)[nH]c(C=C2C(=O)Nc3ccc(F)cc32)c1C here?
**A.** Its value is 0.416% [at 115 µM].
